Bioassay records: PubChem BioAssay, NMMLSC
Rab7 wt GTP bind: modulators of GTP binding to dog Rab7 wildtype GTPase | hit rate 0.055% among 190,000 | GTP binding activity (percent of control), % at 10 µM | GST-Rab7 beads, fluorescent GTP binding, flow cytometry; actives lie on both sides; untreated = 100%, excess cold GTP = 0% | AID 758;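 active = fluorescent GTP binding to Rab7 beads changed by at least 20 points from the 100% baseline, either direction, mostly lower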;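 note: median green fluorescence of bound Bodipy-FL-GTP per Rab7 bead population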
Rac1 wt GTP bind: modulators of human Rac1 wildtype GTP binding | GST-Rac1 beads, fluorescent GTP binding, flow cytometry; actives lie on both sides; 0 = cold GTP competed, 100 = untreated | GTP binding activity (% of control), % at 10 µM | P63000 | hit rate 0.27% among 190,000;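 active = GTP binding activity at least 20 points away from the 100% control level, either lower or higher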
Rac1 mut GTP: alters GTP binding to activated mutant human Rac1; GST-Rac1 activated beads, fluorescent GTP binding, flow cytometry; actives lie on both sides; 100% means binding = to untreated wells; percent activity (GTP binding), % at 10 µM; hit rate 0.11% among 190,000; AID 764;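 active = GTP binding at least 20 percentage points away from the 100% baseline, in either direction, so actives lie on both sides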
Cdc42 wt GTP: modulators (inhibitors or activators) of GTP binding to human Cdc42 wildtype. P60953. GST-Cdc42 beads, Bodipy-GTP binding, flow cytometry; actives lie on both sides. percent activity (GTP binding), % at 10 µM. hit rate 0.2% among 190,000. AID 761;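 active = percent activity GTP binding at least 20 points away from the 100% baseline, either down as inhibitor or up as activator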;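 note: median bead fluorescence of bound Bodipy-FL-GTP at 100 nM; 0% = excess unlabeled GTP control and 100% = no compound control; below 100% means less GTP binding so inhibitor and above means activator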
Target sequence (P60953 whole entry, looked up): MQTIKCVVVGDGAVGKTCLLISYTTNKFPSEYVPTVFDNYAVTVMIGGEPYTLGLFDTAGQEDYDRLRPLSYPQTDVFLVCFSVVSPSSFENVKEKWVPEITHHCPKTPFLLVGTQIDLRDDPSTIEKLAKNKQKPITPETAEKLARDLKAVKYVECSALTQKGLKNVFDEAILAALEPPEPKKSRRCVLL
Rab2 wt GTP: changes GTP binding to wildtype dog Rab2A, up or down | hit rate 0.19% among 190,000 | GST-Rab2 wt beads, Bodipy-GTP binding, flow cytometry | GTP binding activity, % at 10 µM;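 active = GTP binding activity at least 20 points away from 100%, either lowered or raised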;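 note: 0% = beads with excess unlabeled GTP and 100% = no-compound control corrected for plate trend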
HRas wt GTP bind: human HRas wildtype GTP binding, change in either direction. P01112. GTP binding activity, % at 10 µM. hit rate 0.14% among 190,000. GST-Ras wt beads, Bodipy-FL-GTP binding, flow cytometry; actives lie on both sides;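 active = GTP binding activity at least 20% away from the 100% baseline, either lowered as inhibitor or raised as activator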;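 note: 0% = unlabeled GTP competition control and 100% = no-compound control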
An asterisk follows results filed as active. Hits are enriched below; roughly 0.38% of the tested compounds scored in any of these assays.

SMILES	Rab7 wt GTP bind	Rac1 wt GTP bind	Rac1 mut GTP	Cdc42 wt GTP	Rab2 wt GTP	HRas wt GTP bind
COc1ccc(CC(=O)Nc2ccc(C(=O)Nc3nccs3)cc2)cc1OC	94	82	89	73*	73*	77*
CCc1c(C)sc(NC(=O)Cn2nc(C)c([N+](=O)[O-])c2C)c1C(N)=O	102	93	93	93	96	98
COc1cc([N+](=O)[O-])cc(/C=N/NC(=O)c2ccc(NC(=O)c3ccc(C)cc3)cc2)c1O	83	81	80	83	78*	80
CN(C)c1ccc(/C=c2/sc3n(c2=O)NC2(c4ccccc4)N(C)C(=O)N(C)C2(c2ccccc2)N=3)cc1 (stereo unspecified)	96	105	101	101	97	96
Nc1nc(CN2CCN(c3ccccc3F)CC2)nc(N2CCCc3ccccc32)n1	88	87	80	79*	83	87
N#Cc1c(Nc2ccccc2)c(/C=N/NCCO)c[nH]c1=O	96	96	94	95	99	99
